Bioassay records as filed in PubChem BioAssay.
Hits are enriched below; roughly 11% of the tested compounds scored in any of these assays.
HEK293 tox: Cytotoxic Profiling in HEK 293 Cell Line of Diverse Libraries Using Quantitative High-Throughput Screening; actives 6.6% (n = 94,000); Potency, µM (highest dose often 115 µM), for inactives: at the highest dose activity change, negative = cytotoxicity, hits mostly inhibitors; HEK 293 viability, ATP luminescence (CellTiter-Glo), 48-72 h; note: nearly all actives have a fitted effect of over 60% in size
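Pintool-delivered compounds were incubated with HEK 293 cells (250 cells/well) at 37 degree Celsius for 48 or 72 hr. ATP-dependent luminescence (CellTiter-Glo) then reported remaining viable cells.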
Luciferase inh: Firefly luciferase inhibition profiling of diverse chemical library using quantitative high-throughput screening; purified P. pyralis luciferase, luminescence, biochemical; Potency, µM (doses to about 115 µM), most hits filed as inhibitors; actives 2.5% (n = 76,000); AID 1347043, 2019; note: nearly all actives have a fitted effect of over 65% in size
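Luminescence read by CCD imaging after purified firefly luciferase (10nM final) was added to substrate buffer holding 10uM D-luciferin and 10uM ATP, pH 7.5, pre-dosed with compound.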
hNpr1 antagonist: Natriuretic polypeptide receptor (hNpr1) antagonism - Primary qHTS; HEK293 hNpr1 GloSensor cGMP, ANP-stimulated luminescence; Potency, µM (top dose mostly 46.3 µM), for the others: at the highest dose activity change, negative = inhibition, actives largely listed as inhibitors; actives 1.6% (n = 76,000); AID 1347048, 2019; calls by dose curve; note: nearly all actives have a fitted effect of over 60% in size
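HEK293 cells stably expressing human Npr1 and cGMP GloSensor pGS-40F, loaded 2 h with 2% GloSensor reagent, given compound 30 min at room temperature. Luminescence read before and 20 min after 0.1 nM hNppA.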
3T3 cytotox: Cytotoxic Profiling in NIH 3T3 Cell Line of Diverse Libraries Using Quantitative High-Throughput Screening. actives 4.3% (n = 94,000). Potency, µM (series often up to 96.7 µM), without a hit: at the top dose activity change, negative = cytotoxicity, actives largely listed as inhibitors. NIH 3T3 viability, CellTiter-Glo ATP luminescence, 48-72 h; note: nearly all actives have a fitted effect of over 55% in size
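ATP-dependent luminescence (CellTiter-Glo) served as the viability signal for NIH 3T3 cells treated with compound for 48 or 72 hr at 37 °C.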
Numbers without * were called inactive; i = inactive; ? = inconclusive; nt = no result given; [ ] = another dose, or the depositor's remark. Unless noted, calls come from the whole dose curve; as a rule, active = well fitted curve in the direction sought with a large enough effect; inconclusive = small, poorly fitted or top-dose-only effect, or another doubt; inactive = no such curve, though single readings can be large; an effect the other way counts as inactive or inconclusive. % is set by controls: 0 for no effect and ±100 for the full control effect; potency is the fitted concentration of half-maximal effect.

SMILES	HEK293 tox	Luciferase inh	hNpr1 antagonist	3T3 cytotox
CC(C)(C)NC(=O)C[C@@H]1CCNC[C@@H]1Cc1cc(-c2ccc(F)cc2)on1	?	i	-8%[70.6 µM]	?
CNC(=O)c1cc(C2CC2)nc2c1c(C1CCCN(C(=O)c3ccc(C)cc3)C1)nn2C (stereo not drawn)	?	nt	nt	-27%
O=C(NC1CCCN(c2cc(-c3ccc(F)cc3)[nH]n2)C1)c1ccccn1 (stereo not drawn)	?	?	-3%	?
Cc1ccc(-c2ncc(C(=O)Nc3cccc(Br)c3)c(-c3ccncc3)n2)cc1	25µM*	i	-12%	?
COc1cccc(-c2nc(-c3c(C)noc3C)cc3c2cc(C)n3CCN(C)C)c1OC	?	i	-12%[70.6 µM]	?
CN(c1ccccc1)c1cc(=O)c2ccnc(NCC3CCOCC3)c2o1	?	i	5%[70.6 µM]	8.9µM*
Cc1ccc(C(=O)N[C@H]2CO[C@H]3[C@@H]2OC[C@@H]3Nc2nccc(C(C)(C)C)n2)cc1	63µM*	?	?	?
CNC(=O)CCn1ncc2cc(OCc3ccccc3-c3cccnc3)ccc21	?	i	-12%[70.6 µM]	?
CCN1c2cc(C(=O)Nc3ccccc3)ccc2C(=O)N2CCCCCC21 (stereo not drawn)	40µM*	i	-3%	?
CC(C)C(=O)N1CCC2(CC1)OC(=O)N(Cc1ccccc1)C2(C)c1ccccc1 (stereo not drawn)	?	i	-7%[70.6 µM]	10µM*
O=C(c1nc2cccnc2n(C2CC2)c1=O)N1CCN(C(=O)C2CCCC2)CC1	1%	nt	nt	-21%
CC(=O)N1CCC(Cc2ccc(C(=O)Nc3ccc(C)cc3)cc2)CC1	?	?	10µM*	?
CC(C)Cc1ccc(S(=O)(=O)N2CCCC(Cn3cnc4cccnc43)C2)cc1 (stereo not drawn)	45µM*	i	-22%	?
CCCCNc1nc2c(s1)C[C@]1(C)CC[C@@H]3[C@H](OC(=O)[C@H]3C)[C@H]1[C@@H]2C	?	?	18µM*	?
O=C(C1CCCN(Cc2cccc(-c3ccsc3)c2)C1)N1CCN(c2ncccn2)CC1 (stereo not drawn)	32µM*	nt	nt	?
Cc1ccc(-c2cc3c(=O)n(CC(O)c4ccc(C)c(C)c4)ccn3n2)c(C)c1 (stereo not drawn)	40µM*	i	?	?
CCCn1ccnc1CN1CCCC12CCN(c1ccc(C(F)(F)F)cn1)CC2	35µM*	i	-1%	?
CCN(CC)CCNC(=O)c1c(-c2ccccc2)cc(=O)n2c1CCC2	-7%	nt	nt	-21%
COc1ccc(NC(=O)N[C@H]2CO[C@H]3[C@@H]2OC[C@@H]3n2nnnc2-c2ccc3c(c2)OCO3)cc1	?	i	0%	?
N#Cc1cccc(CN2CCc3nc(C(=O)NCC4CC4)oc3CC2)c1	?	i	-24%[70.6 µM]	?
CCCC(O)CN1CCC(=O)N(CC2CC2)Cc2ccccc21 (stereo not drawn)	?	nt	nt	-21%
COc1ccc(C2(C(=O)NCC3CCCCC(=O)N3)CC2)cc1 (stereo not drawn)	-1%	nt	nt	-7%
O=C(Nc1ccc([C@@H](O)[C@H]2COCC(=O)N2Cc2ccc(F)cc2)cc1)c1ccccc1	100µM*	i	-7%[70.6 µM]	?
COc1ccc(-c2noc([C@@H]3C[C@H](NC(=O)COCC(=O)O)CN3C)n2)cc1	1%[172 µM]	63µM*	-1%[70.6 µM]	-2%[138 µM]
CCN1CCN(C(=O)c2cc(-c3ccccc3F)nc3c2cnn3C)CC1	-13%	nt	nt	-30%
SMILES	HEK293 tox	Luciferase inh	hNpr1 antagonist	3T3 cytotox
COc1cccc(-c2ccc(CN3CCCC(N[S+](=O)([O-])c4cccs4)C3)cc2)c1 (stereo not drawn)	13µM*	nt	nt	32µM*
Cc1nnc(-c2cc(-c3cccc(N(C)C)c3)ccn2)n1Cc1ccccc1	89µM*	?	4%[70.6 µM]	50µM*
CN(C)c1ccc2ncc(Nc3ccc(Cl)cn3)n2n1	?	i	-17%[70.6 µM]	112µM*
CO[C@H]1C(=O)N(C2CCN(C(=O)C(C)C)CC2)[C@H]1c1ccncc1	-9%	nt	nt	-26%
COc1ncc(CN2CCc3c(n(Cc4cccnc4)n(-c4ccccc4)c3=O)C2)cn1	-22%[172 µM]	i	-2%[70.6 µM]	?
COCCCNC(=O)c1cc(C(C)(C)C)nc2c1cnn2C	-12%[172 µM]	nt	nt	?
COc1cc(CNc2nc(-c3c(C)noc3C)cc3cc(C)oc23)cc(OC)c1	?	i	?	25µM*
CCC(=O)N1CCOc2ccc(CN3CCc4ccccc4C3)cc2C1	?	i	2%	-24%
CC1(COc2ccccc2)COc2ccc(C(=O)NCc3ccccc3)cc2N1 (stereo not drawn)	63µM*	i	-22%[70.6 µM]	50µM*
CN(C)c1ccc(C(=O)N2CCCN(c3cc(-c4ccc(Cl)cc4)[nH]n3)CC2)cc1	?	i	?	?
COC(=O)CNC(=O)c1cccc(-c2ccc(OC)nn2)c1	i	nt	nt	-8%[138 µM]
O=C1NCc2ccccc2CC12CCCN2Cc1ccc(F)cc1F (stereo not drawn)	-27%	nt	nt	?
O=C1NCCCC12CCN(Cc1cccc(C(F)(F)F)c1F)C2 (stereo not drawn)	-21%	i	2%	-15%
NC1CC(c2cc(N3CCN(CCOc4ccccc4)CC3)ncn2)C1 (stereo not drawn)	22µM*	i	-24%	?
Cc1ccsc1C(=O)N1CCOc2ccc(CN3CCc4ccccc4C3)cc2C1	35µM*	i	-29%	?
Cc1ccc(NC(=O)Cn2ccn3nc(-c4ccc(F)cc4)c(CO)c3c2=O)c(C)c1	?	i	0%	?
Cc1oc2c(c1C(=O)NCCN1CCOCC1)CN(Cc1cccc(F)c1)CC2	-3%	i	0%	-6%
Cc1ccc(C)c(C(=O)NCCn2ccn3nc(-c4cc(C)ccc4C)cc3c2=O)c1	40µM*	i	-12%	?
O=C(O)CCn1ncc2cc(OCC3CCN(C(=O)CC4CC4)CC3)ccc21	3%[172 µM]	?	6%[70.6 µM]	50µM*
COc1cc(NC(=O)c2ccc3c(c2)N(C)C2CCCCN2C3=O)cc(OC)c1OC (stereo not drawn)	?	i	-15%	32µM*
COc1cc(C)c(CN2CCCn3nc(C(=O)N4CCCC4)cc3C2)cc1C	45µM*	i	-9%	45µM*
CCCCn1c(=O)c(C(=O)N2CCN(C(=O)NC(C)C)CC2)nc2cccnc21	-3%	nt	nt	-28%
COc1ccc(S(=O)(=O)Nc2ccc(C)n(CC(=O)NCc3ccc(C)o3)c2=O)cc1	-7%	i	-4%	i
CCN1c2cc(C(=O)Nc3ccc(C)c(C)c3)ccc2C(=O)N2CCCCC21 (stereo not drawn)	28µM*	i	-10%	28µM*
O=C(c1ccc(F)cc1)N1CCC(C(=O)N2CCC(N3Cc4cccn4C3=O)CC2)CC1	-29%	nt	nt	?
O=C(NCc1ccccc1F)C1CCc2nnc(CN[S+](=O)([O-])c3ccccc3Cl)n21 (stereo not drawn)	-8%	nt	nt	-25%
